FEN1 inh – human FEN1 inhibition; Potency, µM (series often up to 114 µM), for the others: top-dose activity change, negative = inhibition, hits mostly inhibitors; 390,000 tested, 0.35% active; Recombinant FEN1 flap cleavage, fluorescence, 15 min; also: potency is read from the fitted curve at half-maximal effect; % is scaled to controls: 0 for no effect and ±100 for the full control effect; nearly all actives have a fitted effect of over 65% in size
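Steps: FEN1 (10 nM) dispensed; compound added by pin tool; 15 min at room temperature; substrate added to 50 nM final; reads at 0 min and 15 min; data normalized and fitted (four-parameter Hill).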
POLB inh – DNA polymerase beta (human) inhibition; Pol beta primer extension/strand displacement, fluorescence kinetic; Potency, µM (top dose mostly 114 µM), for inactives: top-dose activity change, negative = inhibition, actives largely listed as inhibitors; 340,000 tested, 1.3% active; AID 485314; also: potency is read from the fitted curve at half-maximal effect; % is scaled to controls: 0 for no effect and ±100 for the full control effect
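Preincubation: enzyme (10 nM) with compound, 15 min, RT. Reaction: substrate added to 50 nM final. Reads: 0 and 10 min. Analysis: normalized, Hill fit.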
Pol iota inh – blocks human DNA polymerase iota activity. Q9UNA4. Pol iota fluorescent replication assay, 10 min. Potency, µM (titrated, usually from 115 µM), for inactives: at the top dose activity, negative = inhibition, most hits filed as inhibitors. 390,000 tested, 1% active; also: potency is read from the fitted curve at half-maximal effect
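Fluorescent replication assay read twice, at 0 min and 10 min after adding 50 nM (final) substrate. Enzyme (10 nM) and compounds were first incubated 15 min at room temperature; enzyme-free buffer wells were negative controls.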
Pol eta inh-1 – blocks human DNA polymerase eta activity; Q9Y253; recombinant Pol eta, fluorescent DNA replication assay; Potency, µM (top dose mostly 114 µM), for the others: top-dose activity change, negative = inhibition, actives largely listed as inhibitors; 390,000 tested, 1.2% active; also: potency is read from the fitted curve at half-maximal effect; % is scaled to controls: 0 for no effect and ±100 for the full control effect
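Pol eta (10 nM) was preincubated with compounds for 15 min at room temperature, after which fluorescent replication substrate (50 nM final) was added to start the reaction. Fluorescence was read kinetically at 0 and 10 min.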
Pol kappa inh-1 – DNA polymerase kappa (human) inhibition; purified Pol kappa, fluorescent DNA synthesis assay, 10 min; Q9UBT6; Potency, µM (highest dose often 107 µM), for the others: top-dose activity, negative = inhibition, hits mostly inhibitors; AID 588579; 400,000 tested, 0.53% active; also: potency is read from the fitted curve at half-maximal effect; % is scaled to controls: 0 for no effect and ±100 for the full control effect
Target sequence (Q9UBT6 whole entry, looked up): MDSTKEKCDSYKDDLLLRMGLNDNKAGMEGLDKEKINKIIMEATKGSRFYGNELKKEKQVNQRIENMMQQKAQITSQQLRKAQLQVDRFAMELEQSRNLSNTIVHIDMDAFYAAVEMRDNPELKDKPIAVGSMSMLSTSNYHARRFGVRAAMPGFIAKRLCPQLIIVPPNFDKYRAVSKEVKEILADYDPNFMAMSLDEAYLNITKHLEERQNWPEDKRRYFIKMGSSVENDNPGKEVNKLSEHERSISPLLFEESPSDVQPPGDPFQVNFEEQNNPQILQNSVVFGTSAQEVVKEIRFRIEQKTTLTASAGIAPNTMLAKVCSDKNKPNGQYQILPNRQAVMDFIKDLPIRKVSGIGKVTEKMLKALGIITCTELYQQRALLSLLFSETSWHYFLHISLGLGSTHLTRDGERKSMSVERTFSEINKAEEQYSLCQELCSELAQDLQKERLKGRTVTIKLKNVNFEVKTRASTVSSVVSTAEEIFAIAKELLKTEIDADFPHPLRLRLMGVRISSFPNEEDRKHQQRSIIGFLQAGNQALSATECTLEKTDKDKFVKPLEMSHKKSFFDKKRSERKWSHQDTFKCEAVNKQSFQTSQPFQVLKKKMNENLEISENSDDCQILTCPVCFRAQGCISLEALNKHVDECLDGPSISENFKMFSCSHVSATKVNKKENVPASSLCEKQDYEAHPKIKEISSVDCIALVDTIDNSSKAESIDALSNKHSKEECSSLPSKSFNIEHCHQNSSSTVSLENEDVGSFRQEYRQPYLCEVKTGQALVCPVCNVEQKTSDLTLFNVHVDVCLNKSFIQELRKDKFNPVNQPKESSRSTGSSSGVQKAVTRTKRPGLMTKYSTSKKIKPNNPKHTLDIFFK
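First, compounds were pin-transferred onto 10 nM Pol kappa. After 15 min at room temperature, substrate was added to 50 nM final. Fluorescence was then measured kinetically at 0 and 10 min.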
WRN helicase inh – WRN helicase (human) inhibition; Q14191; WRN helicase unwinding, fluorescent forked duplex, kinetic; Potency, µM (titrated, usually from 114 µM), for inactives: at the top dose activity change, negative = inhibition, most hits filed as inhibitors; 360,000 tested, 0.46% active; AID 651768; also: potency is read from the fitted curve at half-maximal effect; % is scaled to controls: 0 for no effect and ±100 for the full control effect; nearly all actives have a fitted effect of over 55% in size
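Enzyme (20 nM final) and test compound sit together 15 min at room temperature before substrate addition. Substrate is a single-forked duplex oligonucleotide (100 nM) labelled with fluorophore and quencher, with 2 mM ATP; helicase unwinding raises red fluorescence, read kinetically.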
PGK validate – validation of Trypanosoma brucei phosphoglycerate kinase inhibitors; shares compounds with Pol kappa inh-1; TbPGK coupled GAPDH assay, Kinase-Glo luminescence; Potency, µM (doses to about 57.5 µM), without a hit: at the highest dose activity change, negative = inhibition, hits mostly inhibitors; 500 tested, 79% active; AID 686980; also: potency is read from the fitted curve at half-maximal effect; % is scaled to controls: 0 for no effect and ±100 for the full control effect; nearly all actives have a fitted effect of over 65% in size
POLI cherry-pick – Human Pol iota inhibitor confirmatory assay | 1,500 tested, 77% active | Potency, µM, hits mostly inhibitors | shares compounds with Pol kappa inh-1 | Pol iota primer extension, TAMRA/BHQ fluorescence; also: potency is read from the fitted curve at half-maximal effect
GALK confirm – confirmation of human galactokinase (GALK) inhibitors | shares compounds with Pol eta inh-1 | purified GALK, Kinase-Glo ATP depletion luminescence | Potency, µM (top dose mostly 115 µM), for inactives: at the top dose activity, negative = inhibition, actives largely listed as inhibitors | 150 tested, 70% active | AID 2015
GALK redox cs – generates H2O2 by redox cycling, flagging GALK artifacts; Phenol red-HRP H2O2 redox cycling, absorbance 600 nm; Potency, µM (titrated, usually from 115 µM), for the others: top-dose activity change, negative = H2O2 signal, actives largely listed as inhibitors; shares compounds with Pol eta inh-1; AID 2035; 150 tested, 40% active
HEK293 viability – HEK-293 cytotoxicity, GALK inhibitor secondary; shares compounds with Pol eta inh-1; HEK-293 viability, ATP luminescence (CellTiter-Glo), 24/48 h; Potency, µM (top dose mostly 46.1 µM), without a hit: at the top dose activity change, negative = cytotoxicity, actives largely listed as inhibitors; 170 tested, 10% active; also: potency is read from the fitted curve at half-maximal effect; % is scaled to controls: 0 for no effect and ±100 for the full control effect
Pol kappa inh-2 – Pol kappa (human) inhibition, cherry-pick confirmation; shares compounds with Pol eta inh-1; purified Pol-kappa, fluorescent strand-displacement substrate; Potency, µM, actives largely listed as inhibitors; 920 tested, 76% active; also: potency is read from the fitted curve at half-maximal effect
Pol eta inh-2 – confirmation of human DNA polymerase eta inhibitors | shares compounds with Pol eta inh-1 | Pol eta primer extension, TAMRA/BHQ fluorescence, 10 min | Potency, µM, actives largely listed as inhibitors | 2,600 tested, 64% active; also: potency is read from the fitted curve at half-maximal effect
* marks the source's active call; other numbers are inactive results; ? = inconclusive; nt = no result shown; [ ] = dose if it differs, or a comment. Only some compounds are listed: those with a hit (about 2.4% of all), similar ones and a draw of the others. Calls follow the shape of the dose curve; as a rule, active = well fitted curve in the direction sought with a large enough effect; inconclusive = small, poorly fitted or top-dose-only effect, or another doubt; inactive = no such curve, though single readings can be large; an effect the other way counts as inactive or inconclusive.

SMILES	FEN1 inh	POLB inh	Pol iota inh	Pol eta inh-1	Pol kappa inh-1	WRN helicase inh	POLI cherry-pick	Pol eta inh-2	others
CC(=O)c1cc(-c2ccc(F)cc2)n(CCC(=O)Nc2nc3ccc(C)cc3s2)c1C	-7%	?	16%	-23%	-8%[60.1 µM]	nt	nt	nt
O=C1CCC(=O)N1c1ccc(-c2nc3sc4c(c3c(=O)o2)CCC4)cc1	-2%	0%	15%	-3%	-3%	-2%	nt	nt
COCC(=O)OC1CCn2c1nc1c2C(=O)C(C)=C(NC(C)=O)C1=O (centres undefined)	-22%	nt	4.5µM*	4µM*	-32%	-24%	17*	30*
CCc1ccc(NS(=O)(=O)c2ccc(-c3cc(C)no3)cc2)cc1	-7%	-2%	18%	-18%	-31%	nt	nt	nt
O=C(O)CN1C(=O)/C(=C\c2cc(Br)ccc2OCc2ccccc2F)SC1=S	?	?	-25%	?	-14%	2%[11.6 µM]	nt	?
COc1cccc(/C=c2\sc3nc(-c4cccs4)nn3c2=O)c1OC	-14%	4%	2%	?	-17%	-20%	nt	nt
CCOC(=O)CN(C(=O)c1snc(C(N)=O)c1N)C(C(=O)NC1CCCCC1)c1ccc(F)cc1 (centres undefined)	-28%	20µM*	?	35µM*	79µM*	4%[11.6 µM]	42*	?
COc1ccc(NC(=O)c2cccc(N3CCCS3(=O)=O)c2)c(OC)c1	-2%	-11%	15%	-17%	-20%	nt	nt	nt
CC(=O)Nc1ccc(NC(=O)c2cc(-c3ccc(C)c(C)c3O)n[nH]2)cc1	-17%	2%	24%	-17%	-8%	-4%	nt	nt
Cc1cc(C=C2C(=O)c3ccccc3C2=O)c(C)n1C	-8%	1%	42%	-8%	-12%	-17%	nt	nt
O=C(NN1C(=O)/C(=C/C=C/c2ccco2)SC1=S)c1ccncc1	7.1µM*	?	1.3µM*	1.4µM*	3.2µM*	3.2µM*	6.7*	3.4*	PGK validate=3.3µM*;Pol kappa inh-2=3.8*
COc1cccc(-c2nc3c(c(C)nn3-c3ccccc3)c3cc(OC)c(OC)cc23)c1	-14%	34%	-18%	-11%	-8%	nt	nt	nt
Cc1ccccc1N=C1NC(=O)/C(=C/c2cccn2-c2cccc(C(=O)O)c2)S1	-15%	10µM*	20µM*	18µM*	79µM*	?	42*	27*	Pol kappa inh-2=27*
Cc1ccc(-c2nc3c4ccccc4[nH]c(=O)n3n2)cc1	-4%	-20%	26%	?	12%	nt	?	?
CC1=NOC(=O)/C1=C\c1ccc(-c2ccccc2Br)o1	40µM*	22µM*	?	20µM*	?	56µM*	75*	48*
CCCCC1C(=O)CC[C@H]2[C@@H]1CC(=O)[C@@H]2C/C=C\CCCC(=O)O (some centres undefined)	-6%	26%	?	?	-26%	?	nt	?
Cc1[nH][nH]c(=O)c1C(c1ccc(-c2cccc(C(=O)O)c2)o1)c1c(C)[nH][nH]c1=O	-18%	20µM*	2.2µM*	13µM*	89µM*	?	67*	30*
COC(=O)C1CCN(C(=O)c2cc(-c3ccco3)nc3ccccc23)CC1	40µM*	nt	?	8.9µM*	22µM*	50µM*	8.4*	15*	PGK validate=13µM*;Pol kappa inh-2=9.5*
CN1CCN(c2ncc3nc(-c4ccc(Cl)cc4)c(=O)n(C)c3n2)CC1	nt	nt	nt	nt	1%[60.1 µM]	nt	nt	nt
Nc1ccc(Nc2ccccc2)c(S(=O)(=O)O)c1	-1%	11µM*	11µM*	16µM*	79µM*	?	47*	38*	Pol kappa inh-2=8.4*
Cc1nn(C)c2c1c(-c1ccccc1)cc(=O)n2CC(=O)NC(C)c1ccccc1 (centres undefined)	0%	14µM*	?	25µM*	?	nt	34*	27*	Pol kappa inh-2=17*
COc1ccc2c(=O)c3c(=O)n(Cc4ccco4)c(-c4ccco4)nc3oc2c1	?	?	20µM*	35µM*	71µM*	45µM*	67*	43*
Cc1nn(-c2ccccc2)c(Cl)c1/C=N/Nc1ccc(S(=O)(=O)Nc2ccccc2C(=O)O)cc1[N+](=O)[O-]	?	45µM*	40µM*	35µM*	?	?	?	43*	Pol kappa inh-2=24*
O=C(/C=C/c1ccc(Br)cc1)NC(=S)Nc1ccc(S(=O)(=O)Nc2nccs2)cc1	-3%	?	16%	?	-5%	-27%[11.6 µM]	15*	17*
Cc1ccc(-n2nc3c(=O)n(C(C)C(=O)NCc4ccccc4C)nc(C)c3c2C)cc1 (centres undefined)	?	45µM*	-25%	89µM*	-10%	nt	75*	?	Pol kappa inh-2=67*
COCC(=O)N1CCC2(CC1)CN(c1ccncc1)C2	nt	nt	nt	nt	-3%[60.1 µM]	nt	nt	nt
CCOc1ccc(NC(=O)CCS(=O)(=O)c2ccc(Br)cc2)cc1	-15%	28µM*	-13%	18µM*	8%	-8%[11.6 µM]	nt	76*	PGK validate=?
Clc1cccc[n+]1CCCCCC[n+]1ccccc1Cl	0%	nt	-2%	nt	-3%	nt	nt	nt

Screens as filed in PubChem BioAssay.
